# From PubChem BioAssay AID1794835 (Parasite Biology Lab, Institute for Biomedicine and …, 2023)
# In all, about 2,500 compounds went through this assay and about 45 (2%) were called active. Cut-off read from the data, not from the text of the source: active = inhibition mostly above about 45% (no sharp cut-off); inactive = mostly below about 37%. What follows is part of a selection rich in actives, with near analogues and random picks from the rest.
# Assay: anti-Giardia activity of synthetic compounds – Compounds Australia Scaffold Library subset, 24/48 h, primary screen (AID 1794835);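 for inhibition: 0% = parasite counts in DMSO vehicle wells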
# Settings: Giardia lamblia BRIS/91/HEPU/1279 trophozoite counts, imaging, at 10 µM
# [1] = measured here: growth inhibition at 24 h, stronger effect = higher value
structure (smiles),measurement,setting,value
Cc1ccc(NC(=O)c2ccc(=O)n(CCN3CCOCC3)n2)cc1,inhibition,stronger effect = higher value,2.3% (inactive)
same,inhibition,[1],1.4%
Cc1ccc(NC(=O)c2cc3c(Cl)ccc4c3n2CCO4)cc1,inhibition,stronger effect = higher value,49.3% (active)
same,inhibition,[1],30.6%
Cc1ccc(NC(=O)C2=NN(CC(=O)Nc3ccc4c(c3)OCCO4)C(=O)CC2)cc1,inhibition,,inactive
CCOc1ccc(NC(=O)CN2C(c3ccc(C)cc3)=CC(c3ccccc3)n3nnnc32)cc1 (configuration not stated),inhibition,,inactive
CCN(CC)CCN1C(=O)C(O)=C(C(=O)c2cccs2)C1c1ccc(C)o1 (configuration not stated),inhibition,stronger effect = higher value,15% (inactive)
O=c1ccc(-c2nnco2)cn1Cc1ccc(F)c2cccnc12,inhibition,,inactive
Cc1ccc(NC(=O)c2oc3ccccc3c2NC(=O)c2ccccc2)cc1,inhibition,stronger effect = higher value,1.2% (inactive)
CC1CCN(C(=O)c2oc3ccccc3c2NC(=O)c2ccc([N+](=O)[O-])o2)CC1,inhibition,stronger effect = higher value,95.2% (active)
same,inhibition,[1],87.8%
CC1CCN(C(=O)c2n[nH]c(=O)c3ccccc23)CC1,outcome,,inactive
same,inhibition,[1],4%
Cn1cc(S(=O)(=O)N2CCN(C(=O)Cc3c[nH]c4ccccc34)CC2)cc1C(N)=O,inhibition,,inactive
Cc1cc(NCc2ccccc2CN2CCCC2)nc(-c2ccncc2)n1,inhibition,,inactive
Cc1nn(Cc2ccccc2)c2sc(C(=O)N3CCN(C(=O)N4CCCCC4)CC3)cc12,inhibition,stronger effect = higher value,14% (inactive)
COc1ccccc1N1CCN(C(=O)c2cc(C3CC3)[nH]n2)CC1,outcome,,inactive
same,inhibition,[1],9.6%
COc1ccccc1N1CCN(C(=O)c2cc3c(C)nn(-c4ccc(C)cc4)c3s2)CC1,inhibition,stronger effect = higher value,65.7% (active)
same,inhibition,[1],48%
Cc1nn(-c2ccc(F)cc2)c2sc(C(=O)N3CCCCC3C(N)=O)cc12 (configuration not stated),inhibition,,inactive
Cc1nn(-c2ccccc2)c2sc(C(=O)N3CCCCC3)cc12,inhibition,stronger effect = higher value,39.6% (active)
same,inhibition,[1],21.1%
COc1ccccc1N1CCN(C(=O)c2ccc3[nH]c(C)c(C)c3c2)CC1,inhibition,stronger effect = higher value,36.6% (inactive)
Cc1ccc(-c2ncc(C(=O)NC3CCCCCC3)c(C)n2)cc1,outcome,,inactive
same,inhibition,[1],6.7%
COc1cccc(CNC(=O)Cn2ccc3sccc3c2=O)c1,inhibition,stronger effect = higher value,6.6% (inactive)
same,inhibition,[1],0.5%
COc1cccc(N2CCN(C(=O)C3CCN(c4nc(NC(C)=O)ns4)CC3)CC2)c1,inhibition,stronger effect = higher value,16.2% (inactive)
same,inhibition,[1],7.9%
CCCc1cc(N2CCOCC2)n2nc(C)c(-c3ccccc3)c2n1,inhibition,stronger effect = higher value,20.2% (inactive)
Cc1cc(NC(=O)CN2c3ccccc3NC3=C(C(=O)CC(C)(C)C3)C2c2ccccc2)no1 (configuration not stated),inhibition,,inactive
Cn1cnc2onc(C(=O)NC3CCCCC3)c2c1=O,inhibition,,inactive
O=S(=O)(c1cccc(F)c1)N1CC(OCc2cccc(F)c2)C1,inhibition,stronger effect = higher value,10% (inactive)
same,inhibition,[1],1.5%
Cc1nc2sccn2c1-c1nc(-c2ccccc2)c(C(=O)c2ccc3c(c2)NC(=O)CO3)s1,inhibition,stronger effect = higher value,7% (inactive)
same,inhibition,[1],1.6%
Nc1c(-c2nc(-c3ccccc3)cs2)c2ccccn2c1C(=O)c1ccc2c(c1)OCO2,inhibition,stronger effect = higher value,83.1% (active)
same,inhibition,[1],63.2%
COc1ccc(C(=O)c2c(N)c(-c3nc(-c4cc(OC)ccc4OC)cs3)c3ccccn23)cc1,outcome,,inactive
same,inhibition,[1],3.8%
COc1cccc(C(=O)N2CCN(CC3CCCO3)CC2)c1 (configuration not stated),inhibition,,inactive
CCOc1ccc(NC(=O)N2Cc3cccn3-c3ccccc32)cc1,inhibition,,inactive
CN1CCCN(c2ncnc3cc(Cl)ccc23)CC1,inhibition,,inactive
COc1ccc(-c2csc(C3=C(O)CN(CC(C)(C)CN(C)C)C3=N)n2)cc1OC,inhibition,stronger effect = higher value,76.8% (active)
same,inhibition,[1],23.9%
COc1ccc(-c2csc(-n3nccc3C(F)(F)F)n2)cc1OC,inhibition,stronger effect = higher value,27.9% (inactive)
same,inhibition,[1],8%
N=C1C(c2nc(-c3ccc(Cl)cc3)cs2)=C(O)CN1CCc1ccccc1,inhibition,,inactive
Cc1ccc(COCc2nn(C)c3c2CN(C(=O)Nc2ccccc2)CC3)cc1,outcome,,inactive
same,inhibition,[1],4.7%
CCn1cc(C(=O)NCc2ccccc2)c(=O)c2ccc(C)nc21,inhibition,stronger effect = higher value,6.1% (inactive)
same,inhibition,[1],8.9%
Cc1ncncc1C(=O)N1CCN(CC(O)C(C)(C)C)CC1 (configuration not stated),inhibition,,inactive
COc1ccc(Nc2cc(C)nc(N3CCN(C(=O)Nc4cccc(OC)c4)CC3)n2)cc1,inhibition,stronger effect = higher value,86.6% (active)
same,inhibition,[1],49.4%
COc1ccc(Nc2cc(C)nc(N3CCN(C(=O)c4ccccc4)CC3)n2)cc1,inhibition,stronger effect = higher value,29.3% (inactive)
same,inhibition,[1],5.55%
COc1ccc(NC(=O)N2CCN(c3cc(C)nc(N4CCOCC4)n3)CC2)cc1,inhibition,stronger effect = higher value,44.4% (inactive)
same,inhibition,[1],12.7%
CN(C)C(=O)CN1CCCN(Cc2ncc(C(C)(C)C)o2)CC1,inhibition,stronger effect = higher value,1.9% (inactive)
same,inhibition,[1],6.5%
CCN(Cc1ccccc1)C(=O)c1cc(-c2ccccc2)n[nH]1,inhibition,stronger effect = higher value,36.1% (inactive)
same,inhibition,[1],19.1%
Cc1noc(C)c1S(=O)(=O)N1CCC(C(=O)NCC(c2ccccc2)N(C)C)CC1 (configuration not stated),outcome,,inactive
same,inhibition,[1],10.5%
Cc1nn(C)c2sc(C(=O)N3CCN(S(=O)(=O)c4ccc(Br)cc4)CC3)cc12,inhibition,stronger effect = higher value,10.6% (inactive)
COc1ccc(NC(=O)c2ccc(-c3cc(NC4CCCCC4)ncn3)cc2)cc1,inhibition,stronger effect = higher value,51% (active)
same,inhibition,[1],17.1%
CCOc1ccc(C(=O)Nc2ccc(-c3nnc4n3CCCCCC4)cc2)cc1,inhibition,,inactive
COc1ccc2c(c1)CCc1c-2noc1-c1ccc(NC(=O)c2cc(C)nn2C)cc1,inhibition,,inactive
Cc1ccc(CNC(=O)N2CCN(C3=CC4=NCC(C)N4C=N3)CC2)cc1 (configuration not stated),inhibition,stronger effect = higher value,11.9% (inactive)
same,inhibition,[1],18.7%
Fc1ccc(C2=Nc3ccc(Cl)cc3NC(c3cccs3)=N2)cc1,outcome,,inactive
same,inhibition,[1],23%
Cc1ccc2c(c1)NC(c1ccc(C)o1)=NC(c1cccs1)=N2,inhibition,stronger effect = higher value,54.6% (active)
same,inhibition,[1],15.2%
CCn1c(C2CCN(C(=O)c3ccc(Br)cc3)C2)nc2cccnc21 (configuration not stated),inhibition,,inactive
CCCn1c(=O)c(C)nc2cc(-c3noc(-c4cccc(NC(=O)c5ccco5)c4)n3)ccc21,inhibition,,inactive
COc1cc(OC)c(N2CC(C(=O)N3CCc4sccc4C3)CC2=O)cc1Cl (configuration not stated),inhibition,,inactive
O=[N+]([O-])c1ccccc1Sc1nnnn1C1CCOCC1,inhibition,stronger effect = higher value,8.6% (inactive)
same,inhibition,[1],6.15%
C1CCC(Sc2nnc(N3CCOCC3)s2)C1,inhibition,,inactive
O=[N+]([O-])c1cc(F)ccc1Sc1nnc(N2CCOCC2)s1,inhibition,stronger effect = higher value,60.8% (active)
same,inhibition,[1],30.9%
CCCC(=O)Nc1ccc2nc(N3CCCC3)cc(C(=O)O)c2c1,inhibition,,inactive
COc1ccc(CN2CCN(C(=O)c3c(C)oc4c3C3=NCCN3C=N4)CC2)c(OC)c1OC,inhibition,stronger effect = higher value,7.4% (inactive)
same,inhibition,[1],3%
Cc1ccccc1C(=O)Nc1cnc(N2CCNCC2)c(C(=O)N(C)Cc2ccccc2)c1,inhibition,stronger effect = higher value,15.2% (inactive)
same,inhibition,[1],10.2%
CCC(=O)N1CCC(Oc2ccc(C(=O)N3CCOCC3)cn2)CC1,inhibition,,inactive
Cc1nnc2n1CCN(C(=O)c1cc(Br)c[nH]1)C2,inhibition,,inactive
COc1cc(N2CCn3c(nc4cc(Cl)ccc43)C2)ccc1NC(=O)COc1ccccc1,inhibition,,inactive
COc1c(C)cnc(Cn2cnc([N+](=O)[O-])c2)c1C,inhibition,stronger effect = higher value,83% (active)
same,inhibition,[1],25.8%
Cc1noc(-c2c(C)sc(C)c2S(=O)(=O)NCc2ccccc2)c1C,inhibition,stronger effect = higher value,30.5% (inactive)
Cc1ccc(C(=O)N2CCC(Oc3ncccc3C(=O)N3CCCCC3)C2)c(C)c1 (configuration not stated),outcome,,inactive
same,inhibition,[1],0.6%
COc1ccc2oc(-c3noc(C(NC(=O)c4ccco4)C(C)C)n3)c(C)c2c1 (configuration not stated),inhibition,stronger effect = higher value,9.9% (inactive)
same,inhibition,[1],18.3%
COc1ccc2oc(-c3noc(C(=O)NCCN4CCCCCC4)n3)c(C)c2c1,inhibition,stronger effect = higher value,56.6% (active)
same,inhibition,[1],11.6%
Cc1ccc2oc(-c3noc(C(=O)NCC4CCCO4)n3)c(C)c2c1 (configuration not stated),outcome,,inactive
same,inhibition,[1],2%
Cc1cccc(-c2nc(Cn3nnc(C(=O)Nc4ccc5c(c4)OCCO5)c3N)c(C)o2)c1,inhibition,,inactive
CCOc1ccc(CCNC(=O)c2ccc3c(c2)nc2n3CCOC2)cc1OCC,inhibition,stronger effect = higher value,79.8% (active)
same,inhibition,[1],27.2%
CCOc1ccc(CCNC(=O)c2c(C)oc3c2C2=NCCN2C=N3)cc1OCC,inhibition,stronger effect = higher value,17.8% (inactive)
CSc1ccc(CCNC(=O)c2ccc3c(c2)nc2n3CCOC2)cc1,inhibition,stronger effect = higher value,12.8% (inactive)
Cc1ccc(-c2nc3ccccc3n2Cc2cccc(F)c2)o1,inhibition,stronger effect = higher value,16.3% (inactive)
same,inhibition,[1],22.1%
COc1ccc(C2(C(=O)N3CCC(Cc4nc(-c5ccc(F)cc5)no4)CC3)CC2)cc1,outcome,,inactive
same,inhibition,[1],11.4%
C=CCn1c(SCC(=O)N2CCCCC2)nc2scc(-c3ccco3)c2c1=O,inhibition,stronger effect = higher value,5.6% (inactive)
same,inhibition,[1],6.8%
CCCCn1nnnc1CN1CCCC1Cn1cncn1 (configuration not stated),outcome,,inactive
same,inhibition,[1],2%
O=C(Nc1ccn(Cc2cccnc2)n1)c1ccc2n[nH]nc2c1,inhibition,,inactive
O=C(Cc1csc2nc(-c3ccccc3)cn12)NCCc1cccs1,outcome,,inactive
same,inhibition,[1],0.1%
O=C(Cn1nccc1-c1ccncc1)Nc1ccc(Cl)cc1,inhibition,,inactive
O=C(Cc1csc2nc(-c3ccccc3)cn12)Nc1ccc(Cl)cc1,inhibition,stronger effect = higher value,67.7% (active)
same,inhibition,[1],47.6%
Cc1oc(-c2cccs2)nc1Cn1cccn1,inhibition,,inactive
O=C(Cc1noc(-c2ccoc2)n1)NC1CCCCC1,inhibition,stronger effect = higher value,3.1% (inactive)
same,inhibition,[1],4.9%
Cc1ccc(C)c(-c2cc3c4nn(CC(=O)N(C)c5ccc(F)cc5)c(=O)n4ccn3n2)c1,inhibition,stronger effect = higher value,96.3% (active)
same,inhibition,[1],79.6%
O=C(Cn1nc2c3cc(-c4ccccc4)nn3ccn2c1=O)N1CCCc2ccccc21,inhibition,,inactive
Cc1ccc(CNC(=O)c2ccc3nn(CC(=O)N(C)c4ccccc4)c(=O)n3c2)cc1,inhibition,,inactive
O=S(=O)(Cc1ccc(C(F)(F)F)cc1)Cc1noc(C2CC2)n1,outcome,,inactive
same,inhibition,[1],12.6%
CCc1nccn1CC1CCCN1 (configuration not stated),outcome,,inactive
same,inhibition,[1],0.2%
Cc1ccc(N2C(=O)N[C@@H]3C[C@]2(C)Oc2c(O)cc(C(C)(C)C)cc23)cc1C,inhibition,,inactive
Cc1c(-c2nc(-c3ccccc3)no2)nnn1-c1cccc(Cl)c1,inhibition,,inactive
Cc1ccc(C)c(NC(=O)Cc2nc(Cn3cnc([N+](=O)[O-])c3)cs2)c1,inhibition,stronger effect = higher value,59.9% (active)
same,inhibition,[1],8.45%
Cc1ccc(NC(=O)Cc2nc(-c3ccc4c(c3)CC(=O)N4C)cs2)cc1,inhibition,stronger effect = higher value,10% (inactive)
same,inhibition,[1],9.8%
CN(C)C(=O)Cc1nc(CN2CCc3c(ncn3C)C2)cs1,outcome,,inactive
same,inhibition,[1],1.4%
